These results are taken from PubChem BioAssay (EPA / NIEHS).

In general, AC50 refers to the midpoint of the concentration-response curve, whichever way the signal moves.

The source made the active and inactive calls. How the source made its calls: active means hit-call score of the fitted dose curve at least 0.9, where 1 is the maximum; inactive means score below 0.9.

Read-out in assay [1]: Vascular cell adhesion molecule 1 (VCAM1), VCAM1 (gene 7412)
The experiment in a line: BSK_4H_VCAM1: BioMAP Diversity Plus: 4H Assay for Vascular cell adhesion molecule 1 (VCAM1) Biomarker Activity (AID 2283033).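 On outcome: cell-surface VCAM-1 protein measured by ELISA.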 The settings on record: primary human endothelial cells (HUVEC); actives raise or lower the signal. Summed up: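 HUVEC, 24 h post-dose; VCAM-1 by ELISA. Bidirectional curve fit vs DMSO baseline. Parallel SRB total-protein stain (0.1% SRB after 10% TCA fixation, 560 nm) for cytotoxicity.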

Read-out in assay [2]: Interferon-gamma inducible Protein 10 (IP10), CXCL10 (gene 3627)
The experiment in a line: BSK_BE3C_IP10: BioMAP Diversity Plus: BE3C Assay for Interferon-gamma inducible Protein 10 (IP10) Biomarker Activity (AID 2283034). The following applies: primary human bronchial epithelial cells; actives raise or lower the signal. Summed up:
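ELISA readout of IP-10 in BE3C system: primary human bronchial epithelial cells, 24 h post-dosing; bidirectional curve fit vs DMSO baseline.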

Read-out in assay [3]: Monokine induced gamma interferon (MIG), CXCL9 (gene 4283)
The experiment in a line: BSK_BE3C_MIG: BioMAP Diversity Plus: BE3C Assay for Monokine induced gamma interferon (MIG) Biomarker Activity (AID 2283035).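 Further: MIG protein measured by ELISA in BE3C cultures after 24 h of dosing.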 The settings on record: primary human bronchial epithelial cells; actives raise or lower the signal. Summed up: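 hu bronchial epithelial 1° cells, 24 h cpd; MIG by ELISA; bidirectional fit, DMSO = baseline.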

Read-out in assay [4]: Transforming growth factor beta 1 (TGFb1), TGFB1 (gene 7040)
The experiment in a line: BSK_BE3C_TGFb1: BioMAP Diversity Plus: BE3C Assay for Transforming growth factor beta 1 (TGFb1) Biomarker Activity (AID 2283036;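 on outcome: TGF-b1 protein level measured by ELISA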). The settings on record: primary human bronchial epithelial cells; actives raise or lower the signal. In short, it runs like this:
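Read-out: ELISA for TGF-b1 in primary human bronchial epithelial cultures, 24 h post-dose. Bidirectional curve fitting vs DMSO control; gain or loss of signal both scored.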

Read-out in assay [5]: Plasminogen activator inhibitor-1 (PAI1), SERPINE1 (gene 5054)
The experiment in a line: BSK_BE3C_PAI1: BioMAP Diversity Plus: BE3C Assay for Plasminogen activator inhibitor-1 (PAI1) Biomarker Activity (AID 2283037). The following applies: primary human bronchial epithelial cells; actives raise or lower the signal. In short, it runs like this: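 ELISA read-out of PAI-1 from human bronchial epithelial primary cells, 24 h post-dosing; bidirectional curve fit vs DMSO baseline, gain or loss of signal scored.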

Read-out in assay [6]: urokinase plasminogen activator (uPA), PLAU (gene 5328)
The experiment in a line: BSK_BE3C_uPA: BioMAP Diversity Plus: BE3C Assay for urokinase plasminogen activator (uPA) Biomarker Activity (AID 2283038).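 On outcome: uPA protein level quantified by ELISA in cell cultures; uPA read one day after compound addition.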 The settings on record: primary human bronchial epithelial cells; actives raise or lower the signal. Summed up:
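Primary human bronchial epithelial cells, uPA measured by ELISA 24 h after dosing. Bidirectional change relative to DMSO; cytotoxicity checked in parallel cultures by sulforhodamine B total-protein staining.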

Read-out in assay [7]: Urokinase-type plasminogen activator receptor (uPAR), PLAUR (gene 5329)
The experiment in a line: BSK_BE3C_uPAR: BioMAP Diversity Plus: BE3C Assay for Urokinase-type plasminogen activator receptor (uPAR) Biomarker Activity (AID 2283039).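 On outcome: uPAR protein level measured by ELISA on the cells; cells exposed to compound for one day before measurement.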 The following applies: primary human bronchial epithelial cells; actives raise or lower the signal. Summed up:
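ELISA readout of uPAR on human lung primary bronchial epithelial cells, 24 h post-dosing. Bidirectional curve fit relative to DMSO vehicle baseline; gain or loss of signal both scored.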

Read-out in assay [8]: Interleukin-6 (IL6), IL6 (gene 3569)
The experiment in a line: BSK_CASM3C_IL6: BioMAP Diversity Plus: CASM3C Assay for Interleukin-6 (IL6) Biomarker Activity for (AID 2283040). The settings on record: primary human coronary artery smooth muscle cells; actives raise or lower the signal.

Read-out in assay [9]: Tissue plasminogen activator (tPA), PLAT (gene 5327)
The experiment in a line: BSK_BE3C_tPA: BioMAP Diversity Plus: BE3C Assay for Tissue plasminogen activator (tPA) Biomarker Activity (AID 2283041).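 On outcome: tPA level quantified by ELISA one day after compound addition.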 The following applies: primary human bronchial epithelial cells; actives raise or lower the signal. Summed up:
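ELISA read-out of tPA on human primary bronchial epithelial cells, 24 h post-dosing; bidirectional fit vs DMSO negative control/baseline.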

Read-out in assay [10]: Interleukin-8 (IL8), CXCL8 (gene 3576)
The experiment in a line: BSK_CASM3C_IL8: BioMAP Diversity Plus: CASM3C Assay for Interleukin-8 (IL8) Biomarker Activity (AID 2283042).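 Further: IL-8 protein level quantified by ELISA.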 The following applies: primary human coronary artery smooth muscle cells; actives raise or lower the signal.

On to `CCCCN1C(=O)[C@@H]([C@H](O)C2CCCCC2)NC(=O)C12CCN(Cc1ccc(Oc3ccc(C(=O)O)cc3)cc1)CC2`, for which the result in [1], in assay [2], in [3], in assay [4], in assay [5] and in [6] was inactive. Moreover, the outcome in assay [7], in [8], in [9] and in assay [10] was inactive.

For `S=P(N1CC1)(N1CC1)N1CC1`, the result in assay [1], in assay [2], in assay [3], in assay [4], in assay [5] and in assay [6] was inactive. Moreover, the result in assay [7], in [8], in assay [9] and in assay [10] was inactive.

In the case of `Cc1nccn1-c1ccc(Sc2cccc(C3(C(N)=O)CCOCC3)c2)cc1`, the half-maximal activity concentration (AC50) was 6.37 µM (active) in [1]; 20 µM (active) in assay [2]; 14.3 µM (active) in assay [6]; 10.3 µM (active) in [7]; 5.2 µM (active) in assay [8]; 4.43 µM (active) in [9]. Besides, the result in [3], in assay [4], in [5] and in assay [10] was inactive.

Regarding `COc1cc(C(C)C)c2c(c1)S(=O)(=O)N(COc1cc(=O)n3cccc(OCCN4CCCCC4)c3n1)C2=O`, the concentration at half-maximal activity (AC50) in assay [1] was 5 µM (active); in assay [2], 7.41 µM (active); in assay [5], 8.4 µM (active); in assay [6], 8.13 µM (active); in [9], 3 µM (active). The outcome in assay [3], in assay [4], in [7], in assay [8] and in assay [10] was inactive.

Take `OC(CCl)CCl`: the outcome in assay [1], in assay [2], in [3], in assay [4], in assay [5] and in assay [6] was inactive. The result in assay [7], in assay [8], in [9] and in assay [10] was inactive.

Regarding `COc1cc2c(c(OC)c1OC)-c1ccc(OC)c(=O)cc1[C@@H](NC(C)=O)CC2`, the result in assay [1], in assay [2], in assay [3], in [4], in [6] and in assay [7] was inactive. Besides, the outcome in [9] and in assay [10] was inactive. The AC50 in [5] and in [8] was 0.148 µM (active) in each case.

In the case of `O=c1[nH]cnc2c1ncn2[C@H]1CC[C@@H](CO)O1`, the result in [1], in assay [2], in assay [3], in assay [4], in assay [5] and in assay [6] was inactive. Also, the outcome in [7], in assay [8], in assay [9] and in assay [10] was inactive.

On to `Nc1ccn([C@@H]2O[C@H](CO)[C@@H](O)[C@@H]2O)c(=O)n1`, for which the outcome in assay [1], in [2], in [3], in assay [4], in [5] and in assay [6] was inactive. Moreover, the result in [7], in assay [8], in assay [9] and in [10] was inactive.

`CCCCCCCC1CCC(=O)O1` (stereo not given): the result in [1], in assay [2], in assay [3], in [4], in [5] and in assay [6] was inactive. Besides, the result in assay [7], in assay [8], in assay [9] and in assay [10] was inactive.

`CC(=O)c1ccccc1`: the outcome in assay [1], in [2], in assay [3], in [4], in [5] and in [6] was inactive. In addition, the outcome in [7], in assay [8], in assay [9] and in [10] was inactive.

`CC(C)C(=O)Nc1ccc([N+](=O)[O-])c(C(F)(F)F)c1`: the outcome in [1], in assay [2], in assay [3], in assay [4], in [5] and in assay [6] was inactive. The outcome in assay [7], in assay [8], in assay [9] and in assay [10] was inactive.

For the molecule `COCc1nnc(-c2ccc[n+]([O-])c2)n1-c1c(Cl)c(Cl)cc2[nH]c(=O)c(=O)[nH]c12`, the result in assay [1], in assay [2], in assay [3], in [4], in assay [5] and in assay [6] was inactive. The outcome in assay [7], in assay [8], in assay [9] and in [10] was inactive.

For the molecule `CCCCCCCCCCCCCCCCOS(=O)(=O)O`, the outcome in [1], in [3], in [8] and in [10] was inactive. Besides, the AC50 was 10.5 µM (active) in assay [2]; 16 µM (active) in assay [4]; 15.1 µM (active) in [5]; 15.7 µM (active) in assay [6]; 16.1 µM (active) in [7]; 14.9 µM (active) in assay [9].

Regarding `OCCOCCOCCO`, the result in assay [1], in assay [2], in assay [3], in assay [4], in assay [5] and in assay [6] was inactive. Moreover, the result in assay [7], in assay [8], in assay [9] and in assay [10] was inactive.

For `CC(C)c1nnc2ccc(-c3ocnc3-c3cc(F)ccc3F)cn12`, the outcome in [1], in [2], in assay [3], in assay [4], in assay [5] and in assay [6] was inactive. Further, the outcome in assay [7] and in assay [9] was inactive. In addition, the concentration at half-maximal activity (AC50) in assay [8] is 0.552 µM (active); in assay [10], 0.628 µM (active).

With `OCc1ccccc1`, the result in assay [1], in assay [2], in assay [3], in assay [4], in assay [5] and in [6] was inactive. The result in assay [7], in assay [8], in [9] and in [10] was inactive.

`CCCCCCCCCCCCCCO`: in [1], the AC50 was 34.2 µM (active). The outcome in assay [2], in assay [3], in assay [4], in assay [5], in [6] and in [7] was inactive. Also, the outcome in assay [8], in assay [9] and in [10] was inactive.

As for `OCc1c[nH]c2ccccc12`, the result in assay [1], in assay [3], in assay [4], in assay [6], in assay [7] and in assay [8] was inactive. Moreover, the result in assay [9] and in assay [10] was inactive. Moreover, the figures for the concentration at half-maximal activity (AC50) in [2] and in assay [5] were 5.95 µM (active) and 0.0716 µM (active), respectively.

`Cn1c(=O)c2[nH]cnc2n(C)c1=O`: the outcome in assay [1], in assay [2], in assay [3], in assay [4], in [5] and in assay [6] was inactive. The result in assay [7], in assay [8], in assay [9] and in assay [10] was inactive.

On to `CCCCCCCCCC`, for which the outcome in assay [1], in assay [2], in assay [3], in assay [4], in [5] and in assay [6] was inactive. In addition, the result in [7], in assay [8], in assay [9] and in [10] was inactive.
